Experiment [1] in a line: NCI Yeast Anticancer Drug Screen. Data for the rad50 strain (AID 155).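 Further: 0% = growth of vehicle-only cultures of the same strain.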 The following applies: S. cerevisiae rad50 strain growth inhibition; at 50.0 µM; hits give high values. The procedure, abridged:
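Readout: growth inhibition relative to vehicle-treated cultures. Compound exposure was carried out in a genetically defined yeast strain deficient in DNA damage repair.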

Experiment [2] in a line: NCI Yeast Anticancer Drug Screen. Data for the mec2-1 strain (AID 157). The following applies: S. cerevisiae mec2-1 strain, at 50.0 µM, hits give high values. Summed up:
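mec2-1 yeast strain, carrying an alteration in DNA damage repair or cell cycle control, was exposed to compounds; growth inhibition was measured relative to vehicle-treated controls.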

The nature of experiment [3]: NCI Yeast Anticancer Drug Screen. Data for the sgs1 mgt1 strain (AID 161).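 Further: 0% = growth of cultures given vehicle only.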 The following applies: S. cerevisiae sgs1 mgt1 strain, at 50.0 µM, hits give high values. Summed up: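 Growth of a repair-deficient yeast mutant was monitored after compound treatment and expressed as inhibition relative to vehicle-treated cultures.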
Experiment [4] in a line: NCI Yeast Anticancer Drug Screen. Data for the cln2 rad14 strain (AID 165).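 Further: 0% = growth equal to vehicle treated cultures.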 The following applies: S. cerevisiae cln2 rad14 strain, at 50.0 µM, hits give high values. The procedure, abridged:
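Yeast carrying cln2 and rad14 alterations (cell cycle control and DNA damage repair) were exposed to compounds. Growth inhibition was measured against vehicle-treated controls.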

Experiment [5] can be described thus: NCI Yeast Anticancer Drug Screen. Data for the bub3 strain (AID 167). The following applies: S. cerevisiae bub3 mutant strain, at 50.0 µM, hits give high values. The procedure, abridged: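 Readout: yeast growth inhibition, expressed relative to vehicle-only wells. The test organism is a mutant strain from a panel with lesions in DNA repair or checkpoint genes.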

Experiment [6] in a line: NCI Yeast Anticancer Drug Screen. Data for the mlh1 rad18 strain (AID 175). The following applies: S. cerevisiae mlh1 rad18 strain growth inhibition; at 50.0 µM; hits give high values. The procedure, abridged: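 Growth inhibition of the yeast strain was measured after compound exposure and expressed relative to vehicle-treated controls. The strain carries defined defects in DNA damage repair.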

The record followed here is PubChem BioAssay (NCI).

Structures are written as SMILES. This is part of a sample that, as a whole, favours compounds with a hit. Of some 79,000 tested, about 15% had one in any assay. Values without a mark were called inactive. Active and inactive are the calls of the source. No stated cut-off is given here; in the data, active means growth inhibition above about 70%; inactive means the rest.

For the compound `Cc1cc(C2(c3cc(C)c(O)c4ncccc34)OC(=O)c3ccccc32)c2cccnc2c1O`, the growth inhibition in experiment [1] was 84.6% (active); in experiment [2], 85.5% (active); in experiment [3] it was 50.6%; in experiment [4], 44%; in experiment [5], 66%; in experiment [6] it was 87.5% (active).

Turning to `COC(=O)/C(C#N)=C/c1ccco1`, the growth inhibition in experiment [1] was -34%; in experiment [2], 6.65%; in experiment [3], -14.2%; in experiment [4], 2.5%; in experiment [5] it was -2.05%; in experiment [6], -21.6%.

For `O=C(c1ccc(Cl)c(Cl)c1)C(CS(=O)(=O)O)CS(=O)(=O)O` (tested in a mixture with another compound), the growth inhibition was -1.55% in experiment [1]; 0.4% in experiment [2]; -0.8% in experiment [3]; -4.45% in experiment [4]; -4.8% in experiment [5]; 12.3% in experiment [6].

For `CN(C)CCC(O)(c1ccccc1)C(O)(CCN(C)C)c1ccccc1` (stereo unspecified), the growth inhibition was -3.15% in experiment [1]; -14.8% in experiment [2]; -8.45% in experiment [3]; -8.85% in experiment [4]; -13.8% in experiment [5]; -16.4% in experiment [6].

Regarding `O=C(C[n+]1ccccc1)N/N=C(\Cc1nc2ccc([N+](=O)[O-])cc2[nH]c1=O)C(=O)Nc1cc(Cl)c(Cl)cc1Cl`, the growth inhibition is 24.2% in experiment [1]; 10.1% in experiment [2]; 2.5% in experiment [3]; -27.8% in experiment [4]; 16.9% in experiment [5]; 9.35% in experiment [6].

As to `CCCCN(CCCC)C(=O)OCC`, the growth inhibition in experiment [1] is 30.2%; in experiment [2], 8.3%; in experiment [3] it was 6.35%; in experiment [4], 12.4%; in experiment [5] it was 19.2%; in experiment [6] it was 14.5%.

Consider `COc1ccc(-n2c(N)c(C#N)c(C#N)c2-c2cccc([N+](=O)[O-])c2)cc1`, for which the growth inhibition in experiment [1] is 6%; in experiment [2] it was 9.75%; in experiment [3], -62.8%; in experiment [4] it was -3.1%; in experiment [5] it was -18.9%; in experiment [6] it was -48.5%.

For `CC(O)CCCCC(O)CCC[C@H](O)[C@H]1CCC([C@H]2CCC([C@@H](O)CCCCCCCCCCCCC3=C[C@H](C)OC3=O)O2)O1` (stereo partly specified), the growth inhibition in experiment [1] is 40.9%; in experiment [2] it was 29.1%; in experiment [3], 71.2% (active); in experiment [4], 85.5% (active); in experiment [5], -16.7%; in experiment [6], 81.7% (active).

With `Nc1c(C(=O)O)cccc1C(=O)O`, the growth inhibition in experiment [1] was 5.25%; in experiment [2], -18.6%; in experiment [3] it was -11.7%; in experiment [4], 0.55%; in experiment [5], 4.1%; in experiment [6], 6.75%.

As to `CCCCCc1c(C)[nH]n(C(N)=NCCSCc2nc[nH]c2C)c1=O`, the growth inhibition was 31.5% in experiment [1]; -0.8% in experiment [2]; 35% in experiment [3]; 22.4% in experiment [4]; -22.5% in experiment [5]; 25.2% in experiment [6].

In the case of `CCOc1cccc(OCC)c1C`, the growth inhibition in experiment [1] was -4.55%; in experiment [2], -17.4%; in experiment [3], -2.55%; in experiment [4] it was 11.3%; in experiment [5] it was -9%; in experiment [6] it was 14.9%.

On to `CCCCCCC(C)(C)NC(N)=O`, for which the growth inhibition in experiment [1] is -9.4%; in experiment [2] it was 4.4%; in experiment [3], -4.5%; in experiment [4] it was 16.8%; in experiment [5], 3.75%; in experiment [6], -11.8%.

`O=C1OC(=O)c2ccc(SCC(O)CCl)c3cccc1c23` (stereo unspecified): the growth inhibition was 99.4% (active) in experiment [1]; 99.5% (active) in experiment [2]; 98.7% (active) in experiment [3]; 95.8% (active) in experiment [4]; 98.9% (active) in experiment [5]; 99.2% (active) in experiment [6].

On to `CCOc1ccc(/C=C(\NC(=O)c2ccccc2)C(=O)Nc2ccccc2)cc1OC`, for which the growth inhibition in experiment [1] was 4.8%; in experiment [2] it was -12.6%; in experiment [3], -4.45%; in experiment [4] it was -25.6%; in experiment [5], -0.15%; in experiment [6], 2.1%.

Turning to `Oc1cc2c(cc1O)C1c3ccc(O)c(O)c3OCC1(O)C2` (stereo unspecified), the growth inhibition in experiment [1] is 21.9%; in experiment [2], 13%; in experiment [3] it was 22.7%; in experiment [4] it was -1%; in experiment [5], 9.4%; in experiment [6] it was 22.4%.

Take `Cc1cc(N(CCC#N)CCC#N)ccc1/C=C(\NC(=O)/C=C/c1ccccc1)C(=O)N=[N+]=[N-]`: the growth inhibition in experiment [1] was -30.4%; in experiment [2], -31.9%; in experiment [3] it was -44.9%; in experiment [4], -19.4%; in experiment [5] it was -21.1%; in experiment [6], -7.2%.

On to `O=c1[nH]c2ccccc2c(O)c1O`, for which the growth inhibition in experiment [1] is 24.4%; in experiment [2], 7.85%; in experiment [3], 22.9%; in experiment [4], 14.7%; in experiment [5], 1%; in experiment [6], -5.35%.

Consider `C=CCCCCOCOCCOC`, for which the growth inhibition was 13.7% in experiment [1]; 17.6% in experiment [2]; 5.8% in experiment [3]; 0.5% in experiment [4]; 0.15% in experiment [5]; -28.4% in experiment [6].

Turning to `Cc1cc(S(N)(=O)=O)c(SCc2nc(N)nc(N(C)C)n2)cc1Cl`, the growth inhibition was -30.8% in experiment [1]; -22.3% in experiment [2]; -20.3% in experiment [3]; 9.05% in experiment [4]; -37.4% in experiment [5]; 7.8% in experiment [6].

As for `CN1C=CC=CC1=C1C(=O)c2ccccc2C1=O`, the growth inhibition in experiment [1] was 26.8%; in experiment [2] it was 12.6%; in experiment [3] it was 17.2%; in experiment [4], 35.6%; in experiment [5], -2.1%; in experiment [6], 23.2%.

Regarding `O=C1c2c(O)cccc2C(C(=O)CCCCC(=O)C2c3cccc(O)c3C(=O)c3c(O)cccc32)c2cccc(O)c21`, the growth inhibition in experiment [1] was 1.75%; in experiment [2], 15.2%; in experiment [3], 27.3%; in experiment [4], 17.1%; in experiment [5], 17.2%; in experiment [6] it was 1.05%.
